Reference: the supplement of paper PMC6555819

Tests used:
Test in all cases: PBM binding z-score (relative to random genomic background probes); higher = stronger binding; sequences stand for … in GC…GCGATTGACAGCGTAGAATGAAGG
[1] = test system: RARb homodimer (NR concentration 270 nM)
Outline: (§1)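 Binding z-scores take random background probes as their reference. They come from custom Agilent 4×180K protein-binding microarrays incubated 1 h with ligand-free nuclear receptor dimers, with antibodies against each partner (one per run) detecting binding. Scanned fluorescence was regression-normalized.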

[2] = test system: RARg:RXRa (NR concentration 270 nM, RXRa partner concentration 90 nM)
Outline: as §1

[3] = test system: RARg homodimer (NR concentration 270 nM)
Outline: as §1

[4] = test system: RXRa DBDmut IVT, anti-RXR (DBD mutation: RXRa K156A/R161A, NR concentration 90 nM)
Outline: as §1

[5] = test system: RXRa homodimer (NR concentration 180 nM)
Outline: as §1

[6] = test system: THRa:RXRa (NR concentration 90 nM, RXRa partner concentration 90 nM)
Outline: as §1

[7] = test system: THRa homodimer (NR concentration 90 nM)
Outline: as §1

[8] = test system: VDR homodimer (NR concentration 270 nM)
Outline: as §1

Sequence	PBM binding z-score [1]	PBM binding z-score [2]	PBM binding z-score [3]	PBM binding z-score [4]	PBM binding z-score [5]	PBM binding z-score [6]	PBM binding z-score [7]	PBM binding z-score [8]
TCTAGTTGGTCACGGAGGTCACTCACGACGGGTA	4.12	4.23	4.31	1.24	3.96	3.23	2.26	2.93
ATATGTAGGTTAGCTGCGGTCATTCAGACTAGGC	2.02	1.43	1.83	0.343	0.968	4.05	0.202	0.904
ACTAGCGGGCCAAGGGTCACTCAAGATTAGTCCG	3.7	3.9	3.71	0.364	4	2.62	-0.0687	1.07
CGAACTAGGTCATCCAGGACAGGGAATACATTGA	2.82	3.79	4.29	2.17	2.65	3.52	1.93	1.73
ATCGAAAGGTCGTGAGGTGGGTATACAGAAAGGC	2.93	4.59	3.86	1.52	5.16	2.6	0.377	1.38
TCTGCTAGGTCAGTTGGTCAGATAACGAGCTGCC	2.62	2.67	3.55	0.564	1.03	1.38	0.154	-0.455
ATCTCTAGGTAAGCAAGTTCAGTGAATGCCGAAC	1.09	0.455	0.778	0.62	0.3	0.771	0.165	2.32
GCAAACAGGTGAAACGCAGGTAACTCAGGGTGGC	0.0626	0.796	0.0633	-0.459	0.616	1.52	-0.516	-0.658
CGAACTAGGTCAATGACAGGACAGTGAATAGTAA	2.71	4.32	4.46	1.49	2.17	2.62	0.35	0.409
CCAGACAAGTGAAAGGTAACTCAGTCTGGTACGC	0.344	0.201	0.303	0.272	0.604	0.291	-0.287	0.0715
GCGACTGGGGCAGAGCAGGTTACCATAAGGTTGG	0.826	0.0864	0.288	-0.613	0.225	1.64	-0.115	-0.654
TAGCGTAGGTCATGCGGGCCAGTATAGTGTCGGC	2.91	4.14	4.63	0.594	3.78	2.27	-0.424	0.141
TCTATTAGGTGATTAGGGCAACCGAAACAGCGGA	1.1	1.09	1.02	0.665	0.927	1.24	0.68	0.277
GCATATAGGTAATACAAGGTGAATGTCCGATTGT	0.685	0.413	0.66	0.0909	0.689	4.18	0.928	-0.178
ATCTCTGGGTAACAAGTTCAGTGAAAGAGAGGAC	1.8	1.39	1.59	0.883	0.958	1.21	1.06	2.71
ATCTCTAGGTAACCAAGTTCGGTGAATGCCGAAC	0.477	0.289	0.0649	0.0543	0.189	0.968	0.803	1.13
CAGACTGGGGCAAAGGTTACCATACTCAGTACGA	2.35	3.54	2.64	0.804	3.83	1.97	0.0193	0.311
ATATGTAGGTTACATCCGGGTCATTCAAGCTATG	2.89	3.76	2.1	1.48	3.24	3.88	2.61	2.99
CTACCAAGGTGAACAGGGTCGTTGATTACTATTC	1.71	1.51	1.17	1.08	1.87	2.87	1.68	1.92
CCAGACAGGTGAAAGGTAACTCAATCTGGTACGC	1.19	1.48	0.946	0.203	2.39	1.1	0.0708	-0.0474
CGTCCAAGGACAAGGTCAGTGAAAGAGACTCGAA	3.32	3.17	3.98	1.46	2.22	3.63	2.39	0.725
TAGCCTAGGTCAGATCTGGCCAGTATACGCTATA	1.82	2.73	3.49	-0.24	1.3	2.57	-0.423	-0.751
TATCCTAGGTCATGCGGGCCAGTATAGTGTCGGC	3.12	4.06	4.98	1.6	3.59	3.43	1.91	1.29
CCTACTGGGCCGAAGGTCATTGATTCCAATGCTC	3.08	2.93	2.53	0.398	3.01	1.99	0.19	1.46
CTCGAAAGGTCGGTTGAGGTGGGTATACGGATAA	1.83	2.28	2.25	0.695	1.86	4.1	0.422	1.06
CCTATTAGTCGACCATAAGGGCAACCGAAGCTCG	1.55	0.761	0.875	0.45	0.505	1.33	0.896	0.533

Sequence	PBM binding z-score [1]	PBM binding z-score [2]	PBM binding z-score [3]	PBM binding z-score [4]	PBM binding z-score [5]	PBM binding z-score [6]	PBM binding z-score [7]	PBM binding z-score [8]
GATACAGGGTCAGCGAGAGGCCAGAGTATGGAAA	3.12	6.57	4.48	1.31	4.6	3.3	0.369	0.864
TCTTGTAGATCATAGGTTAAGAAAGCCGAAGCCT	0.203	0.785	0.187	0.657	1.34	0.458	-0.386	-0.05
CGTCCAAGGTCAGAGAGGTCGGTGAATGCCGAGT	4.09	4.84	5.91	2.7	3.93	3.66	1.38	3.09
CGTCCCAGGTCAGCAGGTCAGTGAAAGCGACGTG	3.99	4.83	4.51	0.368	3.25	3.56	2.19	0.573
CAGCCTAGGTCAGGGCCAGTATCGGAGGAACGTT	2.85	3.16	4.2	-0.106	1.55	1.96	0.58	-0.476
TAGCCTAGGTCATTCGGGCCAGTATAGTGTCGGC	3.25	3.72	4.17	1.79	3.07	3.16	1.11	1.49
TCATATAGGTAAAGGTGAAAGTAGAACGATATGA	1.35	1.71	1.43	0.637	2.2	1.36	-0.513	-0.148
TCTAGCCGGCCAGAGGGTCACTCAAGAGGTACGG	2.6	2.42	2.26	-0.0421	2.31	1.44	-0.64	-0.169
CCTCGGAGGATAGAAGGTCAGAGCTGTCCGCTTT	2.9	2.17	2.05	-0.11	1.52	1.66	-0.386	-0.101
ATCTCTACGTAACAAGTTCAGTGAAAGAGAGGAC	1.68	0.999	1.24	0.873	0.659	1.07	0.629	2.6
CCTAGTTGGTCAAGGTCATACACGCTATAGGTAC	4.18	4.12	4.33	2.53	4.46	4.03	3.75	4.48
TTTTGTAGATCAAAGGTTAAGAAAGCCGAAGCCT	1.49	1.74	0.912	-0.536	3.39	1.3	-0.617	-0.0263
ACTAGTTGGTCAGCTAAGGTCACACACAATTCGG	4.54	4.33	4.53	1.25	4.2	5.21	5.38	2.63
CGAACTAGGACAGAACAGGACAGTGAAGGATGAT	0.214	0.299	0.538	-0.164	0.23	0.492	-0.221	-0.157
CCTACTGGGCCAAAGATCATTGATTCCAATGCTC	-0.626	0.0876	-0.132	-0.275	0.0908	-0.415	-0.657	-0.324
ATCGAAGGGTCGTGAGGTGAGTATACAGAAAGGC	2.09	3.05	2.55	0.87	3.4	2.84	1.51	0.783
TAGCCTAGTTCAGATCGGGCCAGTATACGCTATA	-0.206	-0.0236	0.216	0.421	-0.081	2.53	-0.553	0.117
GCAGACAGGTGAAACGCAGATAACTCAGGGTGGC	-0.0268	0.355	0.45	-0.555	0.883	0.121	-0.589	-0.804
ATCAAAAGGTCGTGAGGTGAGTATACAGAAAGGC	3.41	4.87	4.4	1.25	5.51	3.49	1.89	1.49
ATATGTAGGTTATCAGGTCATTCAGTTTGCGCAT	3.6	3.19	2.93	1.91	3.12	3.72	3.81	3.81
ATCGAAAGGTCGACGATGTGAGTATACACCGTTT	2.66	3.8	3.82	1.13	4.27	1.91	-0.483	0.438
ATCTCTAGGTAACAAGTTCGGTGAAAGAGAGGAC	1.21	0.788	0.885	0.327	0.444	1.48	0.922	1.22
ATCGAAAGGTCGCCGAGGTGAGTATACACCGTTT	3.6	4.9	5.02	1.78	5.24	4.1	1.17	1.53
TTACCAATGTGAAGGTCGTTGATCCCTCTGTAGA	1.25	0.262	0.216	0.586	1.05	0.82	0.201	1.04
CTCGAAAGGTCGTGTTCAGGTGAGTATACCAAAC	2.87	4.55	3.44	2.35	4.3	4.17	1.16	1.16
ACTTACGGGTCAACGAGGTTATAACACGCGTATA	3.71	5.74	5.07	3.22	6.33	4.34	1.32	4.13
